Results taken from PubChem BioAssay (NCI).
The panel holds about 83,000 compounds, 20% with a hit somewhere; the sample as a whole holds those more often.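 Compound tested at a single concentration for 48 hours in 96-well plates; a percent growth value below 10 was scored as active.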 Activity calls are given as the source filed them.

Tests used:
Experiment in all cases: NCI-60 one-dose screen, 48 h (100 = growth as untreated, 0 = no growth, -100 = all killed)
SR leukemia = conditions: 10 µM unless noted
RPMI-8226 leukemia = conditions: 10 µM unless noted
OVCAR-8 ovarian = conditions: 10 µM unless noted
OVCAR-5 ovarian = conditions: 10 µM unless noted
OVCAR-4 ovarian = conditions: 10 µM
SK-OV-3 ovarian = conditions: 10 µM unless noted
OVCAR-3 ovarian = conditions: 10 µM unless noted
HS 578T breast = conditions: 10 µM unless noted
NCI/ADR-RES ovarian = conditions: 10 µM unless noted
T-47D breast = conditions: 10 µM unless noted
BT-549 breast = conditions: 10 µM unless noted
MDA-MB-435 melanoma = conditions: 10 µM unless noted
SW-620 colon = conditions: 10 µM unless noted
MCF7 breast = conditions: 10 µM unless noted
HCT-116 colon = conditions: 10 µM unless noted
HCC-2998 colon = conditions: 10 µM unless noted
KM12 colon = conditions: 10 µM unless noted

Measured: growth

CC(C)[N+](C)(C)CC(O)COc1cccc2ccccc12 (configuration not stated)
inactive: SR leukemia 107% | RPMI-8226 leukemia 94.1% | OVCAR-8 ovarian 98.4% | OVCAR-5 ovarian 94.6% | OVCAR-4 ovarian 116% | SK-OV-3 ovarian 110% | OVCAR-3 ovarian 96.8% | HS 578T breast 128% | NCI/ADR-RES ovarian 108% | T-47D breast 102% | BT-549 breast 112% | MDA-MB-435 melanoma 118% | SW-620 colon 99.7% | MCF7 breast 102% | HCT-116 colon 113% | HCC-2998 colon 101% | KM12 colon 96.1%

O=C1NC(=O)c2cc([N+](=O)[O-])cc3cccc1c23
inactive: SR leukemia 114% | RPMI-8226 leukemia 94.2% | OVCAR-8 ovarian 85.4% | OVCAR-5 ovarian 109% | OVCAR-4 ovarian 95.7% | SK-OV-3 ovarian 106% | OVCAR-3 ovarian 112% | HS 578T breast 106% | NCI/ADR-RES ovarian 95.9% | T-47D breast 96.1% | BT-549 breast 96% | MDA-MB-435 melanoma 100% | SW-620 colon 98.2% | MCF7 breast 90% | HCT-116 colon 107% | HCC-2998 colon 107% | KM12 colon 105%

CSc1nc2sc3cc(Cl)c(Cl)cc3n2c(=N)c1C#N
inactive: SR leukemia 106% | RPMI-8226 leukemia 112% | OVCAR-8 ovarian 91.4% | OVCAR-5 ovarian 123% | OVCAR-4 ovarian 97.5% | SK-OV-3 ovarian 89.3% | OVCAR-3 ovarian 110% | HS 578T breast 91.9% | NCI/ADR-RES ovarian 101% | T-47D breast 89.4% | MDA-MB-435 melanoma 97.7% | SW-620 colon 98.1% | MCF7 breast 60.5% | HCT-116 colon 100% | HCC-2998 colon 106% | KM12 colon 98.9%

O=c1cc(-c2ccccc2)oc2c(O)c(O)ccc12
inactive: SR leukemia 36.6% | RPMI-8226 leukemia 45.6% | OVCAR-8 ovarian 52.8% | OVCAR-5 ovarian 62.9% | OVCAR-4 ovarian 61.6% | SK-OV-3 ovarian 76.7% | HS 578T breast 91.4% | NCI/ADR-RES ovarian 24.5% | T-47D breast 68.2% | BT-549 breast 67.4% | MDA-MB-435 melanoma 68.8% | SW-620 colon 58% | MCF7 breast 60.9% | HCT-116 colon 39% | HCC-2998 colon 74.8% | KM12 colon 65.3%
active: OVCAR-3 ovarian 5.27%

O=c1[nH]c(CN2CCN(c3cccc(Cl)c3)CC2)nc2cc(Cl)ccc12
inactive: SR leukemia 89.7% | RPMI-8226 leukemia 34.7% | OVCAR-8 ovarian 46.2% | OVCAR-5 ovarian 85.3% | OVCAR-4 ovarian 104% | SK-OV-3 ovarian 82.1% | OVCAR-3 ovarian 100% | HS 578T breast 99% | NCI/ADR-RES ovarian 86.4% | T-47D breast 75.9% | BT-549 breast 110% | MDA-MB-435 melanoma 103% | SW-620 colon 99.2% | MCF7 breast 86.2% | HCT-116 colon 92.4% | HCC-2998 colon 96.2% | KM12 colon 99%

CCN(CC)CCSC(=O)C(O)(c1ccccc1)C1CCCC1 (configuration not stated)
inactive: SR leukemia 96.7% | RPMI-8226 leukemia 109% | OVCAR-8 ovarian 97.8% | OVCAR-5 ovarian 94.6% | OVCAR-4 ovarian 119% | SK-OV-3 ovarian 113% | OVCAR-3 ovarian 121% | HS 578T breast 110% | NCI/ADR-RES ovarian 84.5% | T-47D breast 109% | BT-549 breast 109% | MDA-MB-435 melanoma 115% | SW-620 colon 102% | MCF7 breast 114% | HCT-116 colon 109% | HCC-2998 colon 90.3% | KM12 colon 79.4%

COC(=O)c1cc2c(=O)[nH]cc3c2c(n1)CCC3
inactive: SR leukemia 113% | RPMI-8226 leukemia 76.2% | OVCAR-8 ovarian 105% | OVCAR-5 ovarian 99.8% | OVCAR-4 ovarian 103% | SK-OV-3 ovarian 100% | OVCAR-3 ovarian 99.1% | HS 578T breast 109% | NCI/ADR-RES ovarian 108% | T-47D breast 91.9% | BT-549 breast 108% | MDA-MB-435 melanoma 119% | SW-620 colon 103% | MCF7 breast 94.1% | HCT-116 colon 106% | HCC-2998 colon 88.4% | KM12 colon 106%

N#Cc1c(Cl)nc(SCC2CO2)nc1-c1ccccc1 (configuration not stated)
inactive: SR leukemia 89.8% | RPMI-8226 leukemia 103% | OVCAR-8 ovarian 51.6% | OVCAR-5 ovarian 101% | OVCAR-4 ovarian 103% | SK-OV-3 ovarian 70.2% | OVCAR-3 ovarian 137% | HS 578T breast 121% | NCI/ADR-RES ovarian 108% | T-47D breast 97.3% | BT-549 breast 81.4% | MDA-MB-435 melanoma 110% | MCF7 breast 83.9% | HCT-116 colon 88.8% | HCC-2998 colon 111% | KM12 colon 110%

O=C(O)c1ccccc1C(F)(F)F
inactive: SR leukemia 92.4% | RPMI-8226 leukemia 59% | OVCAR-8 ovarian 105% | OVCAR-5 ovarian 97.2% | OVCAR-4 ovarian 101% | SK-OV-3 ovarian 93.1% | OVCAR-3 ovarian 97.9% | HS 578T breast 89.7% | NCI/ADR-RES ovarian 80.8% | T-47D breast 76.5% | MDA-MB-435 melanoma 107% | SW-620 colon 98.7% | MCF7 breast 92.8% | HCT-116 colon 91.2% | KM12 colon 96.3%

NC(=O)c1c(NC(=O)COC(=O)Cc2ccccc2F)sc2c1CCC2
inactive: SR leukemia 125% | RPMI-8226 leukemia 130% | OVCAR-8 ovarian 39.4% | OVCAR-5 ovarian 111% | OVCAR-4 ovarian 114% | SK-OV-3 ovarian 104% | OVCAR-3 ovarian 112% | HS 578T breast 109% | NCI/ADR-RES ovarian 110% | T-47D breast 88.8% | BT-549 breast 106% | MDA-MB-435 melanoma 105% | SW-620 colon 97.4% | MCF7 breast 88.8% | HCT-116 colon 114% | HCC-2998 colon 114% | KM12 colon 105%

C[N+](C)(C)c1ncnc2[n-]cnc12
inactive: SR leukemia 107% | RPMI-8226 leukemia 126% | OVCAR-8 ovarian 93.7% | OVCAR-5 ovarian 76.4% | OVCAR-4 ovarian 105% | SK-OV-3 ovarian 98.7% | OVCAR-3 ovarian 92.4% | HS 578T breast 95.6% | NCI/ADR-RES ovarian 41.5% | T-47D breast 84% | MDA-MB-435 melanoma 104% | SW-620 colon 96.1% | MCF7 breast 89.8% | HCT-116 colon 105% | KM12 colon 93.6%

Cc1ccc(S(=O)(=O)N/N=C2\CC3CCC2(C)C3(C)C)cc1 (configuration not stated)
inactive: SR leukemia 105% | RPMI-8226 leukemia 97.4% | OVCAR-8 ovarian 88.8% | OVCAR-5 ovarian 83.4% | OVCAR-4 ovarian 104% | SK-OV-3 ovarian 114% | OVCAR-3 ovarian 103% | HS 578T breast 120% | NCI/ADR-RES ovarian 213% | T-47D breast 105% | MDA-MB-435 melanoma 103% | SW-620 colon 99.3% | MCF7 breast 90.3% | HCT-116 colon 104% | HCC-2998 colon 748% | KM12 colon 95.4%

COc1ccc2c3ccnc(C(F)(F)F)c3n(CCCCN)c2c1
inactive: SR leukemia 26.9% | RPMI-8226 leukemia 31.3% | OVCAR-8 ovarian 46.1% | OVCAR-5 ovarian 54.8% | OVCAR-4 ovarian 74.6% | SK-OV-3 ovarian 53.3% | OVCAR-3 ovarian 47.3% | HS 578T breast 44.9% | NCI/ADR-RES ovarian 64.9% | T-47D breast 52.1% | BT-549 breast 52.4% | MDA-MB-435 melanoma 45.9% | SW-620 colon 38.5% | MCF7 breast 35.5% | HCT-116 colon 16.5% | HCC-2998 colon 95.7% | KM12 colon 54.8%

O=C(COc1cccc(/C=C2\Oc3ccccc3C2=O)c1)c1ccc([N+](=O)[O-])cc1
inactive: SR leukemia 80.9% | RPMI-8226 leukemia 75.5% | OVCAR-8 ovarian 97.1% | OVCAR-5 ovarian 97.1% | OVCAR-4 ovarian 97% | SK-OV-3 ovarian 121% | OVCAR-3 ovarian 88.5% | HS 578T breast 98.4% | NCI/ADR-RES ovarian 79.1% | T-47D breast 51.6% | BT-549 breast 110% | MDA-MB-435 melanoma 116% | MCF7 breast 50.7% | HCT-116 colon 92.2% | HCC-2998 colon 96.8% | KM12 colon 110%

CN(C)c1cc(NN=C(c2ccc(O)cc2)c2ccc(O)cc2)c([N+](=O)[O-])cc1[N+](=O)[O-]
inactive: SR leukemia 92.2% | RPMI-8226 leukemia 131% | OVCAR-5 ovarian 98.4% | OVCAR-4 ovarian 97% | SK-OV-3 ovarian 96.5% | OVCAR-3 ovarian 95.5% | HS 578T breast 102% | NCI/ADR-RES ovarian 44.2% | T-47D breast 19.1% | BT-549 breast 115% | MDA-MB-435 melanoma 84.9% | SW-620 colon 108% | MCF7 breast 27.2% | HCT-116 colon 33.2% | HCC-2998 colon 59.1% | KM12 colon 92%
active: OVCAR-8 ovarian 8.9%
